# Bioassay records: PubChem, Sanford-Burnham Center for Chemical Genomics
# tim10-1 inh: growth inhibitors of tim10-1 mutant yeast, primary screen, luminescence, uHTS; inhibition, % at 20 µM; AID 463190, 2010; S. cerevisiae tim10-1 ts strain growth, BacTiter-Glo, 24 h; 330,000 compounds, 2.2% hits;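 active = inhibition of at least 40%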;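 note: mutant grown at 25 °C; 0% = DMSO wells with yeast and 100% = wells holding no yeast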
# TIM10 inh: growth inhibitors of isogenic TIM10 control yeast, primary screen, counter-screen for tim10-1 yeast inhibitor project, luminescence, uHTS; inhibition, % at 10 µM; S. cerevisiae TIM10 strain growth, BacTiter-Glo luminescence, 24 h; 330,000 compounds, 1.4% hits;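 active = inhibition of 40% or more at the single tested concentration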;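 note: wild-type TIM10 isogenic control strain grown at permissive 25 °C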
# MPTP block: mitochondrial permeability transition pore inhibitors, primary screen, biochemical, isolated mouse mitochondria, absorbance | inhibition, % at 10 µM | 360,000 compounds, 1.4% hits | Ca2+ swelling absorbance, 30 min | AID 602449, 2012;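 active = inhibition of 50% or more, scaled per plate between neutral and stimulator controls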;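 note: 0% = DMSO wells given calcium and 100% = 1 mM EGTA wells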
# Mdm2-MdmX inh: inhibitors of human Mdm2-MdmX association, primary screen, cell-based, luminescence, split luciferase, SaOS-2, uHTS | 330,000 compounds, 3% hits | inhibition, % at 8 µM | Protein Mdm4 (Homo sapiens) + E3 ubiquitin-protein ligase Mdm2 (Homo sapiens), … | SaOS-2 split-luciferase Mdm2/MdmX complementation;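 active = inhibition of at least 50% at 8 µM in the primary screen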
# tim23-1 inh: growth inhibitors of tim23-1 mutant yeast, primary screen, luminescence, uHTS; S. cerevisiae tim23-1 growth, BacTiter-Glo luminescence, 24 h; inhibition, % at 20 µM; 330,000 compounds, 1.3% hits;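 active = growth inhibition of the mutant yeast at or above 50%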;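 note: temperature-sensitive mutant grown at 25 °C; plate controls were DMSO-treated mutant yeast for no effect and medium wells lacking yeast for full effect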
# Mdm2-MdmX conf: Mdm2-MdmX complex disruptors, retested hits, confirmation, luminescence, single concentration; shares compounds with Mdm2-MdmX inh; Mdm2-MdmX binding, luminescent assay; inhibition, % at 8 µM; 10,000 compounds, 55% hits; AID 489028, 2010; in the data active = inhibition above about 40%
# FLuc counter: full-length luciferase signal inhibition, confirmation, counter-screen for Mdm2/MdmX interaction inhibitor project, cell-based, single concentration, SaOS-2. shares compounds with Mdm2-MdmX inh. inhibition, % at 8 µM. SaOS-2 full-length luciferase counterscreen, luminescence. 6,200 compounds, 77% hits. AID 504607, 2011;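 active = mean inhibition at 8 µM reaching about 37%, which flags the compound as non-specific, limit read from the data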;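 note: p53-null SaOS-2 cells with luciferase driven by a doxycycline-inducible promoter; compound on cells about two nights before reading with doxycycline added after day one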
# * = called active by the depositor; / = no result given. Rows were chosen to be rich in hits. Some 6.3% of all compounds tested hit in one or more screens of this group.
SMILES,tim10-1 inh,TIM10 inh,MPTP block,Mdm2-MdmX inh,tim23-1 inh,Mdm2-MdmX conf,others
CC1(C(=O)NS(=O)(=O)c2ccc(Br)cc2)CCN1C(=O)c1cccc(F)c1 (centres undefined),/,/,0,/,/,/,
Cn1nccc1C(=O)N/N=C/c1c(O)ccc2ccccc12,11,-44,4,82*,23,80*,FLuc counter=31
Cc1ccc2c(c1)CCO[C@@]21O[C@H](CCO)C[C@H](O)[C@H]1O,/,/,-2,/,/,/,
Cc1ccc2ccc(C(Nc3ccccn3)c3ccccc3)c(O)c2n1 (centres undefined),16,14,1,43,9,/,
CC(=O)Nc1ccc2nc(NC(=O)c3cccs3)sc2c1,24,23,2,-120,11,/,
CCOC(=O)C1=C(C)Nc2nnnn2C1c1ccc(OC)c(Br)c1 (centres undefined),14,7,1,14,27,/,
COC(=O)c1ccccc1NC(=O)c1cn(-c2ccc(C)c(C)c2)c(=O)c2ccccc12,20,18,2,32,11,/,
O=C(N1CCN(c2ccccn2)CC1)N1c2ccccc2Sc2ccccc21,37,30,7,79*,43,68*,FLuc counter=78*
CCCc1nnc(SCC(=O)N2CCCCC2)n1CC1CCCO1 (centres undefined),-1,2,1,-12,9,/,
CCOc1ccc(C=NNC(=O)c2cccc3ccccc23)cc1OCC,/,/,0,/,/,/,
COc1ccccc1NC(=O)Cc1nc(=O)[nH]c(=O)[nH]1,/,/,-1,/,/,/,
COc1cc(/C=N/Nc2nc(-c3ccc(S(=O)(=O)N(C)C)cc3)cs2)ccc1O,28,35,8,82*,7,56*,FLuc counter=81*
CC(O)(c1ccc(F)c(F)c1)c1nc(-c2cc3ccccc3o2)cs1 (centres undefined),/,/,32,/,/,/,
CC1(c2ccccc2)NC(=O)N(CC(=O)Nc2nc(-c3ccccn3)cs2)C1=O (centres undefined),3,4,0,27,11,/,
CCOC(=O)N(C)c1c(CC)nc2c(OCc3ccccc3OC)cccn12,/,/,0,/,/,/,
Cc1c(-c2ccc(/C=N/NC(=O)C(=O)Nc3ccccc3F)o2)cccc1[N+](=O)[O-],-14,-7,8,56*,-5,-1,
COC(=O)C[C@@H]1C[C@@H]2c3cc(NS(=O)(=O)c4ccc(F)cc4)ccc3O[C@@H]2[C@@H](CO)O1,/,/,0,/,/,/,
O=C1NC(Cc2ccc(O)cc2)c2nc3ccc(F)cc3c(=O)n2-c2cc3ccccc3cc21 (centres undefined),/,/,0,/,/,/,
Cc1cc(C)n2nc(N)c(N=Nc3ccc4c(c3)OCO4)c2n1,0,4,3,57*,-20,-26,
COc1ccc2c(c1)c(CC(=O)Nc1nnc(C3CC3)s1)c(C)n2C(=O)c1ccc(Cl)cc1,13,12,3,83*,3,80*,FLuc counter=65*
FC(F)(F)c1ccccc1Cc1c(-c2cccc(Cl)c2)nc2ccc(Cl)cn12,/,/,3,/,/,/,
CSc1nnc(NC(=O)c2nc(S(=O)(=O)Cc3ccccc3)ncc2Cl)s1,14,10,-1,99*,15,94*,FLuc counter=2
CCN1C(=O)c2cccc3c(NC(=O)c4ccc(OC)c(OC)c4)ccc1c23,17,-1,-1,54*,10,24,
COc1cc(OC)c2c(-c3cccc(-c4ccc(CO)cc4)c3)cc(=O)oc2c1,-5,-69,2,74*,41,63*,FLuc counter=62*
CC(=O)c1c(C)[nH]c(C(=O)OCC(=O)Nc2cc(C)on2)c1C,2,-7,1,27,-9,/,
SMILES,tim10-1 inh,TIM10 inh,MPTP block,Mdm2-MdmX inh,tim23-1 inh,Mdm2-MdmX conf,others
CCCc1nn2c(=O)cc(COc3ccc(NC(=O)c4ccco4)cc3)nc2s1,3,18,1,74*,7,0,
CC1(C)N=C(N)N=C(N)N1c1ccc(Oc2ccc(Cl)cc2)c(Cl)c1,16,-1,-1,67*,4,50*,FLuc counter=88*
COc1ccc(CN2C(=O)c3ccccc3C2c2nnnn2-c2ccc3c(c2)OCCO3)cc1 (centres undefined),/,/,0,/,/,/,
O=C(c1ccco1)N1CCN(c2ncnc3scc(-c4ccc(Cl)cc4)c23)CC1,/,/,0,/,/,/,
CC1=CC(C)[C@H](/C=N/n2c(=O)[nH]c3c([nH]c4ccc(C)cc43)c2=O)C(C)C1 (some centres undefined),16,-18,1,86*,3,7,
CCCOc1ccccc1N/C(=N/c1nc(C)cc(C)n1)NC(=O)COc1ccc(OC)cc1,28,12,2,56*,6,19,
CC(C)(C)[C@]1(O)CCN2C[C@H]3c4ccccc4CCc4cccc(c43)[C@@H]2C1,23,6,/,66*,21,36,FLuc counter=84*
Cc1nnc2c3ccccc3c(-c3ccccc3)nn12,3,19,0,64*,29,28,
Cn1nc(C(=O)Nc2ccc3c(c2)OCCO3)c2ccccc2c1=O,16,13,-1,12,25,/,
Cc1nc(Nc2cccc(O)c2)c2oc3ccccc3c2n1,28,31,0,18,30,/,
COc1ccc(-c2csc(C(C)(O)c3cccnc3)n2)cc1 (centres undefined),/,/,2,/,/,/,
Cc1cc(/C=C2\SC(=Nc3ccc(F)cc3)NC2=O)c(C)n1-c1ccc(S(N)(=O)=O)cc1,7,-8,-8,61*,18,47*,FLuc counter=59*
CC(=O)NCc1ccc(S(=O)(=O)N2CCN(S(=O)(=O)c3ccc4ccccc4c3)CC2)cc1,5,0,1,63*,6,34,
CC1C(=O)N(Cc2cn(CCC3OCCO3)nn2)CCS(=O)(=O)N1Cc1ccc(-c2ccc(F)nc2)cc1 (centres undefined),/,/,-1,/,/,/,
Cc1ccc(C(=O)NCCNc2nc3cc(C)c(C)cc3cc2C)cc1,30,35,5,65*,2,10,
COc1ccc(C(=O)NCCn2ccc3ccccc32)cc1,-11,3,-5,-66,26,/,
O=C(Nc1ccc2nc(-c3ccco3)c(-c3ccco3)nc2c1)NC1CC1,10,-3,1,-39,5,/,
Cc1nc(NCc2ccco2)c2c3c(sc2n1)CCC3,27,-11,1,72*,34,33,
